# Test results: PubChem BioAssay
# The source made the active and inactive calls.
# What was measured:
# [1] = optical density shifts of acrAB sulA E. coli – strain DRC41, OD650, 48 h, E. coli filamentation inducer project, primary screen (AID 1152); details: higher = more signal, called active from +8 up or from −8 down;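 further: E. coli MC1000 strain DRC41 lacking acrAB efflux pump and sulA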
# [2] = probe aLefty1 binding on compound microarray – biochemical, small-molecule microarray, 635/667 nm fluorescence, primary screen (AID 1153); details: higher = more signal;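 further: score merges spot fluorescence with signal-to-noise ratio from the scanned slide images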
# [3] = plasmodial surface anion channel blockers, osmotic lysis – cell-based, P. falciparum Indochina, OD700, 1 h, primary screen (AID 1154); details: P. falciparum Indochina infected RBC osmotic lysis, higher = more signal, called active from +8 up or from −8 down
# [4] = plasmodial surface anion channel blockers, osmotic lysis – cell-based, P. falciparum Indochina, OD700, 2 h, primary screen (AID 1155);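 further: lysis reports solute entry through the parasite surface anion channel PSAC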; details: P. falciparum Indochina infected erythrocytes, higher = more signal, called active from +8 up or from −8 down
# [5] = changes in parasitized red cell lysis, either direction – P. falciparum Indochina, OD700, 3 h, PSAC antagonist project, primary screen (AID 1156); details: P. falciparum-infected erythrocytes, osmotic lysis, higher = more signal, called active from +8 up or from −8 down
# [6] = plasmodial surface anion channel blockers, osmotic lysis – cell-based, P. falciparum Indochina, OD700, 18 h, primary screen (AID 1157); details: P. falciparum Indochina infected erythrocytes, osmotic lysis OD700, 18 h; higher = more signal, called active from +8 up or from −8 down
# [7] = S6 kinase pathway phospho-S6 level changes – cell-based, A549, cytoblot, luminescence, serum-stimulated, primary screen (AID 1158); details: 5 h, higher = more signal;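 further: serum-stimulated A549 lung adenocarcinoma cells; signal is phosphorylated S6 detected by cytoblot immunostaining with HRP secondary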
# [8] = target: NADPH oxidase 2 (Homo sapiens) (UniProt P04839); assay: compounds shifting NOX2 Amplex Red fluorescence – cell-based, HEK293-NOX2, PMA-stimulated, NOX inhibitor project, primary screen (AID 1159); details: 45 min, higher = more signal, called active from +8 up or from −8 down; further: test concentration not given here
# Sequence of NADPH oxidase 2 (Homo sapiens) (P04839 whole entry, looked up): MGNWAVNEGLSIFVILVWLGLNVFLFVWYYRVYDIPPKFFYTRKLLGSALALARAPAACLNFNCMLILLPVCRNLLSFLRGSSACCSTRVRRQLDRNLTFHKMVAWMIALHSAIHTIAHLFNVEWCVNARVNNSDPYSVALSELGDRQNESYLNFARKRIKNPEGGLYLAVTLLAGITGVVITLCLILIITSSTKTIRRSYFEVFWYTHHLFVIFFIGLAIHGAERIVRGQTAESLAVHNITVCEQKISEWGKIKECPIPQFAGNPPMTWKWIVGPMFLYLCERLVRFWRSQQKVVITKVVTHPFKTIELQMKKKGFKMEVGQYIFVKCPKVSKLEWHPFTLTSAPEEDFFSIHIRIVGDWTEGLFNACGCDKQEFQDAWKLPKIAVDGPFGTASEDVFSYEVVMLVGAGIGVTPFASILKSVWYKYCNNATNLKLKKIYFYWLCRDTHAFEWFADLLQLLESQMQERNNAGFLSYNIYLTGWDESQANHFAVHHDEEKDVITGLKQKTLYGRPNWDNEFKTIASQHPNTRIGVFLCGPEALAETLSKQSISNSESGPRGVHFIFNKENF
# [9] = target: NADPH oxidase 4 (Homo sapiens) (UniProt Q9NPH5); assay: compounds shifting NOX4 Amplex Red fluorescence – cell-based, HEK293-NOX4, tetracycline-induced, NOX inhibitor project, primary screen (AID 1160); details: HEK293-NOX4, Amplex Red H2O2 fluorescence, 45 min; higher = more signal, called active from +8 up or from −8 down
# Sequence of NADPH oxidase 4 (Homo sapiens) (Q9NPH5 whole entry, looked up): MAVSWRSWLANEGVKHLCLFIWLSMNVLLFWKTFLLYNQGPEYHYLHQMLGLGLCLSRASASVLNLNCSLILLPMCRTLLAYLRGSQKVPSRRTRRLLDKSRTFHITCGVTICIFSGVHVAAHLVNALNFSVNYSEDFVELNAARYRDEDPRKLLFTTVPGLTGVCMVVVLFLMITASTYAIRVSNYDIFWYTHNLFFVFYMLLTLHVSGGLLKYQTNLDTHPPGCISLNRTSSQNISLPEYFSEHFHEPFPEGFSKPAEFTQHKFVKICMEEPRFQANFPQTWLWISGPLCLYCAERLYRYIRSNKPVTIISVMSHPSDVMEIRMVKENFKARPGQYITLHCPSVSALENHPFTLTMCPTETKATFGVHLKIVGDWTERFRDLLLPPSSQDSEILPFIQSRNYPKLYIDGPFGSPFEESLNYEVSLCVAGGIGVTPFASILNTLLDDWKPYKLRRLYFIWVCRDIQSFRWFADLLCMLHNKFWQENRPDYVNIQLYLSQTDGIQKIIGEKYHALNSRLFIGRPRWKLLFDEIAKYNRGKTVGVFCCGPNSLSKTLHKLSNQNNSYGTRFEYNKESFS
# [10] = target: NADPH oxidase 5 (Homo sapiens) (UniProt Q96PH1); assay: compounds shifting NOX5 Amplex Red fluorescence – cell-based, HEK293-NOX5, NOX inhibitor project, primary screen (AID 1161); details: HEK293-NOX5, ionomycin, 45 min, higher = more signal
# Sequence of NADPH oxidase 5 (Homo sapiens) (Q96PH1 whole entry, looked up): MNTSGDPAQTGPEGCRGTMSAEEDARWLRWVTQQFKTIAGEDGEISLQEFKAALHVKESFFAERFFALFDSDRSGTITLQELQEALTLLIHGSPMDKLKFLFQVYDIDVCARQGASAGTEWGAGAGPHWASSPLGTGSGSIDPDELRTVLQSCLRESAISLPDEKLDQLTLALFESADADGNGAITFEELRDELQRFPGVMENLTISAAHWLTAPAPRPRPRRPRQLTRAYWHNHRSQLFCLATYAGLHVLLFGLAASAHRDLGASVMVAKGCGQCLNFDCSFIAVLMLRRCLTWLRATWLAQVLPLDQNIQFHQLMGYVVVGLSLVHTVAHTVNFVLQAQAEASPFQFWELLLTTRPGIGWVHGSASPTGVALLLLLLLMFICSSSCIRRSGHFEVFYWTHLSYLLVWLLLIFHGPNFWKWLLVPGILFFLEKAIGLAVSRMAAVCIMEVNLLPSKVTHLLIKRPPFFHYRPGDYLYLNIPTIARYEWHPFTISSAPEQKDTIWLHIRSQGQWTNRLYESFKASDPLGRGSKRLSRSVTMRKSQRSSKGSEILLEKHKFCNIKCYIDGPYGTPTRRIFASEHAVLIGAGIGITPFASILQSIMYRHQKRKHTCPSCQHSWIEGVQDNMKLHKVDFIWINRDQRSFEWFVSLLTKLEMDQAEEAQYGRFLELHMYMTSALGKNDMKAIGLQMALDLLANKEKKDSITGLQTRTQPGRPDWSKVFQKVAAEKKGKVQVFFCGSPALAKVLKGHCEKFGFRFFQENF
# [11] = compound effects on lung adenocarcinoma cell viability – A549, calcein-AM fluorescence, 48 h, basal, profiling panel (AID 1162); details: higher = more signal; further: test concentration not given here
# [12] = compound effects on differentiated 3T3-L1 adipocyte viability – cell-based, 3T3-L1 adipocytes, calcein-AM fluorescence, 48 h, basal, profiling panel (AID 1163); details: 3T3-L1 adipocytes viability, higher = more signal; further: test concentration not given here
# [13] = compound effects on hepatocellular carcinoma cell viability – HepG2, calcein-AM fluorescence, 48 h, basal, profiling panel (AID 1164); details: higher = more signal; further: test concentration not given here
# [14] = compound effects on multiple myeloma cell viability – MM1S, calcein-AM fluorescence, 48 h, basal, profiling panel (AID 1165); details: higher = more signal;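 further: viability of MM1S multiple myeloma cells under basal unstimulated conditions; test concentration not given here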
# [15] = calcein-AM signal in unstimulated myeloma cells – cell-based, calcein-AM fluorescence, 48 h, PK04 Diversity Set, profiling panel (AID 1166); details: RPMI8226 myeloma viability, higher = more signal;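 further: cells grown under basal conditions without added stimulus; test concentration not given here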
# [16] = JC-1 mitochondrial signal, unstimulated HepG2 cells – cell-based, JC-1 fluorescence, 24 h, 100 nL compound, profiling panel (AID 1167); details: HepG2 mitochondrial potential, higher = more signal; further: test concentration not given here
# [17] = JC-1 mitochondrial signal, unstimulated adipocytes – cell-based, JC-1 fluorescence, 3T3-L1 adipocytes, 24 h, 100 nL compound, profiling panel (AID 1168); details: JC-1 mitochondrial fluorescence, higher = more signal, called active from +8 up or from −8 down; further: test concentration not given here
# [18] = JC-1 mitochondrial signal, unstimulated myeloma cells – cell-based, JC-1 fluorescence, RPMI8226, 24 h, 100 nL compound, profiling panel (AID 1169); details: JC-1 mitochondrial potential fluorescence, higher = more signal; further: test concentration not given here
# [19] = JC-1 mitochondrial signal, unstimulated MM1S myeloma – cell-based, JC-1 fluorescence, 24 h, 100 nL compound, profiling panel (AID 1170); details: MM1S mitochondrial potential, higher = more signal; further: test concentration not given here
# [20] = resazurin metabolic signal in A549 cells – cell-based, resazurin fluorescence, 24 h, PK04 Diversity Set, profiling panel (AID 1171); details: A549 viability, higher = more signal, called active from +8 up or from −8 down; further: test concentration not given here
Compound,z-score [1],composite z-score [2],z-score [3],z-score [4],z-score [5],z-score [6],z-score [7],z-score [8],z-score [9],z-score [10],z-score [11],z-score [12],z-score [13],z-score [14],z-score [15],z-score [16],z-score [17],z-score [18],z-score [19],z-score [20]
COCCOC(=O)N1C(=O)[C@@]2(c3cc(C#CC4=CCCCC4)ccc31)[C@H](c1ccc(OCCO)cc1)N1[C@H](c3ccccc3)[C@H](c3ccccc3)OC(=O)[C@H]1[C@@H]2C(=O)N1CCCCCCC1,3.39 (inactive),1.85,2.24 (inactive),0.742 (inactive),0.171 (inactive),-0.521 (inactive),2.26,1.44 (inactive),0.639 (inactive),1.3,0.508,1.35,1.5,0.177,-0.288,-0.288,-2.7 (inactive),-1.19,-1.21,-2.16 (inactive)
C=CCC(OC(C)=O)[C@@H]1[C@@H](N(Cc2ccc(-c3ccccc3)cc2)C(=O)c2ccc(C)cc2)c2cc(OCCCO)ccc2N1C(=O)c1ccc2ccccc2c1 (stereo not given in full),2.09 (inactive),0.0367,0.0032 (inactive),-0.792 (inactive),-1.31 (inactive),-1.33 (inactive),1.18,-0.167 (inactive),0.972 (inactive),1.94,2.26,0.558,1.71,0.697,-0.481,3.18,-0.379 (inactive),0.0174,0.593,0.864 (inactive)
CN1C(=O)[C@]2(CCS(=O)(=O)c3ccccc3)N=C(c3ccc(OCCCO)cc3)O[C@@H]2c2ccccc21,-1.06 (inactive),0.18,29.6 (active),27.2 (active),2.49 (inactive),1.87 (inactive),-0.0831,0.276 (inactive),-0.0954 (inactive),-1.12,-0.189,-1.15,0.881,-2.04,-1.77,-0.447,-0.466 (inactive),-0.852,0.48,-0.015 (inactive)
CC1(C)OC[C@@]23C=C(Br)[C@@H](C[C@H]12)[C@@]1(CO1)C3=O,-0.68 (inactive),0.0557,-0.396 (inactive),0.355 (inactive),0.0349 (inactive),-0.0371 (inactive),-0.552,0.173 (inactive),0.63 (inactive),-0.278,0.0066,-0.588,-0.0344,-0.229,-0.215,-0.973,0.228 (inactive),0.855,-0.151,-0.843 (inactive)
O=C1OCCC/C=C\[C@H]2OC34C=CCN(Cc5ccccc5)C(=O)[C@H]3N(CCCCCO)C(=O)[C@@H]4C12 (stereo not given in full),0.435 (inactive),-0.094,-0.457 (inactive),-0.172 (inactive),-0.123 (inactive),-0.354 (inactive),-0.412,1.17 (inactive),0.487 (inactive),1.76,0.379,0.65,0.414,1.03,-0.42,-0.0205,-0.0419 (inactive),0.803,-0.322,1.37 (inactive)
[N-]=[N+]=NCc1ccccc1C[C@]1(C(=O)O)COC(c2ccc(OCCCO)cc2)=N1,0.0626 (inactive),0.118,5.11 (inactive),0.179 (inactive),1.56 (inactive),-0.315 (inactive),0.49,0.0988 (inactive),1.27 (inactive),0.641,0.608,-0.379,0.383,-0.175,0.345,-0.578,-0.634 (inactive),-0.285,-0.261,0.0946 (inactive)
C=CC[C@@]1(C(=O)N(C)C)N=C(c2ccc(OCCCO)cc2)O[C@@H]1c1ccccc1,-0.463 (inactive),0.123,24 (active),5.44 (inactive),0.549 (inactive),1.13 (inactive),-0.342,-0.315 (inactive),0.723 (inactive),-0.651,-0.511,-0.681,-0.815,-1.01,0.127,-0.644,-0.895 (inactive),-0.305,-0.491,0.79 (inactive)
CCOC(=O)C1=C[C@@H](C(C)(C)C)N(S(=O)(=O)c2ccc(C)cc2)[C@H]1c1ccccc1Cl,-1.29 (inactive),0.208,-0.747 (inactive),0.627 (inactive),-0.775 (inactive),0.193 (inactive),-0.535,-1.54 (inactive),-0.44 (inactive),0.1,-0.917,-1.16,-1.81,-0.991,-1.2,3.95,0.147 (inactive),-0.822,-0.863,0.772 (inactive)
O=C(NCCO)C1=C[C@H](Oc2ccccc2I)[C@@H](O)[C@H](NCc2ccc(F)cc2)C1,-1.76 (inactive),-0.338,5.38 (inactive),1.82 (inactive),1.33 (inactive),1.11 (inactive),0.436,0.71 (inactive),-0.89 (inactive),-3.29,0.576,2.37,-0.793,-0.217,-1.26,-0.574,0.471 (inactive),0.391,0.185,-1.45 (inactive)
